Experimental data from PubChem BioAssay (Tox21).
Inconclusive results are not listed. The source made the active and inactive calls. Unless noted, calls come from the whole dose curve.

Columns and labels:
[1] = Nuclear factor erythroid 2-related factor 2/antioxidant responsive element (Nrf2/ARE) small molecule agonists: qHTS cell viability counter screen in human keratinocytes (AID 1919968; active = well fitted curve in the direction sought with a large enough effect in the repeat runs; an effect the other way counts as inactive or inconclusive; note: nearly all actives have a fitted effect of over 55% in size)
How it was run: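 KeratinoSens cells (HaCaT keratinocytes stably carrying an ARE-luciferase reporter) were seeded at 1,500 cells/well and rested 5 h at 37 C/5% CO2. They were then exposed to compounds in DMSO for 23 h. Viability was read by CellTiter-Fluor fluorescence after 1 h.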

[2] = Nuclear factor erythroid 2-related factor 2/antioxidant responsive element (Nrf2/ARE) small molecule agonists: luciferase reporter gene qHTS assay in human keratinocytes (AID 1919969); note: nearly all actives have a fitted effect of over 35% in size
[3] = biological target: Gonadotropin-releasing hormone receptor (Homo sapiens) (UniProt P30968); assay: Human gonadotropin-releasing hormone receptor (GnRHR) small molecule agonists, calcium flux assay in GnRHR-HEK293 cells (AID 1920063); note: nearly all actives have a fitted effect of over 35% in size
Chain of Gonadotropin-releasing hormone receptor (Homo sapiens) (P30968 whole entry, looked up): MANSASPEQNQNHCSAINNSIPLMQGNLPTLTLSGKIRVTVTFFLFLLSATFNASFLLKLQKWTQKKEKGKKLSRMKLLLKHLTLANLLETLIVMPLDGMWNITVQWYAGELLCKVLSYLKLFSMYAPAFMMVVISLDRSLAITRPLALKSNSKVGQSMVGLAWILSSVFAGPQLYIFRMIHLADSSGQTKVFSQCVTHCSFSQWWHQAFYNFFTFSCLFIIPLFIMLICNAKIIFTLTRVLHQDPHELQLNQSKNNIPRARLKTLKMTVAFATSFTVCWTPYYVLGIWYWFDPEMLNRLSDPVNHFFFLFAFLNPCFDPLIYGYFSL
How it was run: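 HEK293 cells stably expressing human GnRHR were plated 18 h at 37 °C, loaded with calcium dye 1 h at 37 °C, then given compound in agonist mode; fluorescence (Ex/Em 480/540) read kinetically for 3 min at 1 s intervals.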

[4] = biological target: KiSS-1 receptor (Homo sapiens) (UniProt Q969F8); assay: Human kisspeptin (KISS1R) small molecule agonists, calcium flux assay in KISS1R-HEK293 cells (AID 1920064; active = well fitted curve in the direction sought with a large enough effect in the repeat runs; an effect the other way counts as inactive or inconclusive)
Chain of KiSS-1 receptor (Homo sapiens) (Q969F8 whole entry, looked up): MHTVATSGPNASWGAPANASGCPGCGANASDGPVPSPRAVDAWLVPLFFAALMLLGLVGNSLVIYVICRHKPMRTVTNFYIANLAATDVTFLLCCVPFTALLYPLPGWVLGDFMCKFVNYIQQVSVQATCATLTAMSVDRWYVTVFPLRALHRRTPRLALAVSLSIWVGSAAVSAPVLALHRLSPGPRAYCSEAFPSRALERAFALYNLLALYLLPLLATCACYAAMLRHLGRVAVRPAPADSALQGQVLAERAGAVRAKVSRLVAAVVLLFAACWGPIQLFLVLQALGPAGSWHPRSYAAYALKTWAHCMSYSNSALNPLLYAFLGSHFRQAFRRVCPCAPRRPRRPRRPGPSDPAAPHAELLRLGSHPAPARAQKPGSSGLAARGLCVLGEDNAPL
How it was run: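 HEK293 cells stably expressing human KISS1R were plated 18 h at 37 °C, loaded with calcium dye for 1 h at 37 °C, then given compound by pin tool. Fluorescence (Ex/Em 480/540) was read kinetically for 3 min.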

[5] = G protein-coupled receptor (GPCR) small molecule agonists, calcium flux assay: HEK293 wild type cell line counter screen (AID 1920065)
How it was run: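 Cells were plated and cultured 18 h at 37 C/5% CO2, then loaded with calcium dye for 1 h at 37 C. Compounds in DMSO were pin-transferred in agonist mode, and fluorescence (Ex/Em 480/540) was read kinetically for 3 min at 1 s intervals.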

[6] = p53 small molecule agonists, cell-based qHTS assay with human liver microsomes (AID 1963577);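 note: p53 response element beta-lactamase reporter cells with liver microsomes plus NADPH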
How it was run: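 Reporter activation was measured by LiveBLAzer fluorescence intensity in p53RE-bla cells, which had been exposed to compounds for 16 h at 37 C alongside 0.5 mg/mL human liver microsomes and 0.5 mg/mL NADPH (final concentrations).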

[7] = p53 small molecule agonists, cell-based qHTS assay with rat liver microsomes (AID 1963578)
How it was run: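 Compound in DMSO added to p53RE-bla cells 5 h post-plating; rat microsomes/NADPH 0.5 mg/mL final; 16 h, 37 C; LiveBLAzer 2 h RT.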

[8] = p53 small molecule agonists, cell-based qHTS assay with rat liver microsomes: qHTS cell viability counter screen (AID 1963580); note: nearly all actives have a fitted effect of over 45% in size
How it was run: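 p53RE-bla HCT-116 cells were exposed 16 h at 37 C to compounds with rat liver microsomes (0.5 mg/mL) and NADPH (0.5 mg/mL). Viability was measured in the same wells as ATP content by CellTiter-Glo luminescence.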

[9] = p53 small molecule agonists, cell-based qHTS assay: qHTS cell viability counter screen (AID 1963581); note: nearly all actives have a fitted effect of over 45% in size
How it was run: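 p53RE-bla HCT-116 cells were exposed to compounds for 16 h at 37 C; after the beta-lactamase FRET read in the same wells, CellTiter-Glo was added and luminescence (intracellular ATP) read after 30 min at room temperature.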

[10] = p53 small molecule agonists, cell-based qHTS assay (AID 1963582; active = well fitted activation curve with a large enough effect in the signal ratio in the repeat runs, not every such curve was filed as active; the % refers to the signal ratio)
How it was run: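 p53RE-bla beta-lactamase reporter cells rested 5 h at 37 C/5% CO2, then received compounds in DMSO by pin transfer and were incubated 16 h at 37 C. LiveBLAzer B/G FRET substrate was loaded for 2 h at room temperature before fluorescence reading.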

[11] = biological target: 5-hydroxytryptamine receptor 2A (Homo sapiens) (UniProt P28223); assay: 5-hydroxytryptamine receptor 2A (HTR2A) small molecule antagonists, cell-based qHTS assay (AID 1963586); note: nearly all actives have a fitted effect of over 45% in size
Chain of 5-hydroxytryptamine receptor 2A (Homo sapiens) (P28223 whole entry, looked up): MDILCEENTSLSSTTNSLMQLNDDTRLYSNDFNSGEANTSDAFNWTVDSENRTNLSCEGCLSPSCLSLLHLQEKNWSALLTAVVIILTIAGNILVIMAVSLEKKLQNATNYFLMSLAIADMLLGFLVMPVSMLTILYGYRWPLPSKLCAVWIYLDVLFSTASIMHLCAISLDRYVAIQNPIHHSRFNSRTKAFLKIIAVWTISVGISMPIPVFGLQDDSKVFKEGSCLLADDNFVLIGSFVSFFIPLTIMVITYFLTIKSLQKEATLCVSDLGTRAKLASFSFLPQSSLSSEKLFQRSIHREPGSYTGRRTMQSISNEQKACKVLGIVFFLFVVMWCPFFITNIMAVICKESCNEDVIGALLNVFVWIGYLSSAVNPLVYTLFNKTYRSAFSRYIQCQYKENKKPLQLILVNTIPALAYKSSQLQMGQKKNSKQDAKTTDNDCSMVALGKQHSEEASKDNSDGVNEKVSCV
How it was run: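 Antagonist-mode intracellular calcium assay: DOI (4 nM) added after 5 min compound pre-incubation at room temperature to dye-loaded HTR2A-CHO cells. Fluorescence followed for 3 min, sampled every second.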

[12] = biological target: Muscarinic acetylcholine receptor M1 (Homo sapiens) (UniProt P11229); assay: Cholinergic receptor muscarinic 1 (CHRM1) small molecule antagonists, cell-based qHTS assay (AID 1963588); note: nearly all actives have a fitted effect of over 40% in size
Chain of Muscarinic acetylcholine receptor M1 (Homo sapiens) (P11229 whole entry, looked up): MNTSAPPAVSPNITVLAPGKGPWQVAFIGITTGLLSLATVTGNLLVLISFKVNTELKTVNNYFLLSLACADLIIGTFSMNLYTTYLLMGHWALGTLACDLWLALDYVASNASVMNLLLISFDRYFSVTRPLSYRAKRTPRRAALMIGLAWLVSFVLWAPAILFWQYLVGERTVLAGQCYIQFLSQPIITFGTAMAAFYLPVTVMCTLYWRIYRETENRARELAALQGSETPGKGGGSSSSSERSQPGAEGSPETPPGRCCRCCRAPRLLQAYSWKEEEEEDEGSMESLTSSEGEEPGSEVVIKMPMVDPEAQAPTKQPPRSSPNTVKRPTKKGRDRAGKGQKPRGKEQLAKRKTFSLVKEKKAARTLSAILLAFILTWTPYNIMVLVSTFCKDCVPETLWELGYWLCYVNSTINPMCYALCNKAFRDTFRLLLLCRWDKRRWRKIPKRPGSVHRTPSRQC
How it was run: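 CHRM1-CHO calcium-flux assay, antagonist mode. Cells were seeded 18 h, dye-loaded 1 h at 37 C and given compound for 5 min at RT, then acetylcholine was added at 50nM. FDSS fluorescence was read 3 min; 15 concentrations, three runs.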

[13] = biological target: Muscarinic acetylcholine receptor M1 (Homo sapiens) (UniProt P11229); assay: Cholinergic receptor muscarinic 1 (CHRM1) small molecule agonists, cell-based qHTS assay (AID 1963589); note: nearly all actives have a fitted effect of over 35% in size
How it was run: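 CHO cells stably expressing human CHRM1, seeded 18 h at 37 C/5% CO2, dye-loaded 1 h at 37 C, then given compound in agonist mode; intracellular calcium fluorescence read kinetically at 1 s intervals. Fifteen concentrations, three independent runs.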

[14] = cAMP Responsive Elements (CRE) small molecule agonists, cell-based qHTS assay (AID 1963590)
How it was run: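 CRE-bla HEK 293T cells in DMEM with 10% dialyzed FBS, NEAA, pyruvate and 25 mM HEPES were plated 18 h at 37 C/5% CO2, then exposed to compounds in DMSO for 3 h before LiveBLAzer B/G FRET substrate addition.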

[15] = cAMP Responsive Elements (CRE) small molecule antagonists, cell-based qHTS assay (AID 1963591; active = well fitted inhibition curve with a large enough effect in the signal ratio in the repeat runs, not every such curve was filed as active; the % refers to the signal ratio)
How it was run: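 CRE-bla HEK293T cells were plated 18 h at 37 °C/5% CO2, pinned with compound in DMSO, then stimulated with NKH477 at 0.25 uM final for 3 h. LiveBLAzer B/G FRET substrate was added and plates incubated 2 h at room temperature.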

[16] = biological target: Beta-2 adrenergic receptor (Homo sapiens) (UniProt P07550); assay: Adrenergic beta2 receptor (ADRB2) small molecule antagonists, cell-based qHTS assay (AID 1963592); note: series mostly up to about 92 µM; nearly all actives have a fitted effect of over 50% in size
Chain of Beta-2 adrenergic receptor (Homo sapiens) (P07550 whole entry, looked up): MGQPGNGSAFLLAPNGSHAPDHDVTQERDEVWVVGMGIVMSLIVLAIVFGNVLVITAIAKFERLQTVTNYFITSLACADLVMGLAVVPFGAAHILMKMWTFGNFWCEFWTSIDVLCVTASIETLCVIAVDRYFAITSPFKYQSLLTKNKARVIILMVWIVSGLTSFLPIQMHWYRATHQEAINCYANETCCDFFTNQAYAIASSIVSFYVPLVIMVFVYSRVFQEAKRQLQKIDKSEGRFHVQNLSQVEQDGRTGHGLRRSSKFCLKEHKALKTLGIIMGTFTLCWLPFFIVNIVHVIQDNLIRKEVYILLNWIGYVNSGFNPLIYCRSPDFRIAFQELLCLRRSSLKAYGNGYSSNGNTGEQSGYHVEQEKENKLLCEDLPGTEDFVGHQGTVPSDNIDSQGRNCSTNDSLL
How it was run: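 Cells (CHO, stable ADRB2 overexpression) incubated 18-20hr at 37C; compounds added from DMSO; agonist mix (1nM isoproterenol, 100uM IBMX, 25uM Ro-20-1724) added; 0.5hr RT; d2-cAMP and anti-cAMP-cryptate added; 1hr RT; 665/615 nm read.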

[17] = biological target: Beta-2 adrenergic receptor (Homo sapiens) (UniProt P07550); assay: Adrenergic beta2 receptor (ADRB2) small molecule agonists, cell-based qHTS assay (AID 1963593);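 note: CHO cells stably overexpressing human ADRB2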
How it was run: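 CHO cells stably over-expressing ADRB2 were plated overnight at 37C, then dosed with compounds plus a stimulation mix containing 100uM IBMX and 25uM Ro-20-1724 for 0.5hr at room temperature. cAMP was measured by HTRF competition, 1hr.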

[18] = biological target: D(2) dopamine receptor (Homo sapiens) (UniProt P14416); assay: Dopamine D2 receptor (DRD2) small molecule antagonists, cell-based qHTS assay (AID 1963595; active = well fitted inhibition curve with a large enough effect in the signal ratio in the repeat runs, with a control signal flat; the % refers to the signal ratio)
Chain of D(2) dopamine receptor (Homo sapiens) (P14416 whole entry, looked up): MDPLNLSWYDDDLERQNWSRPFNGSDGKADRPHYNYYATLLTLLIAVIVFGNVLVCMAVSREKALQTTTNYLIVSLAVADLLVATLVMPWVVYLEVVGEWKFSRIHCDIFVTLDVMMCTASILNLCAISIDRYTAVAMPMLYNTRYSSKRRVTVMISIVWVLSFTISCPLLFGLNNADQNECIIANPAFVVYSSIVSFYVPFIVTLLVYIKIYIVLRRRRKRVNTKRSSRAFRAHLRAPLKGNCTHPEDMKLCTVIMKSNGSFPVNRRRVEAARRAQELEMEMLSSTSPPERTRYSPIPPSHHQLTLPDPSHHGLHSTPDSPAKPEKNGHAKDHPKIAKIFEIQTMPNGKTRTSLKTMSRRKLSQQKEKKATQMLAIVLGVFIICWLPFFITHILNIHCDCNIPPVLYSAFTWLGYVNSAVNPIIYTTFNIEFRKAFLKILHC
How it was run: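 HEK293 cells stably expressing DRD2 were preincubated with 0.1 mM Ro20-1724, then with compound for 10 min at room temperature. Cells were stimulated with 200 nM NKH477 plus 12 nM quinpirole for 30 min, and cAMP was read by HTRF.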

[19] = biological target: D(2) dopamine receptor (Homo sapiens) (UniProt P14416); assay: Dopamine D2 receptor (DRD2) small molecule agonists, cell-based qHTS assay (AID 1963594); note: nearly all actives have a fitted effect of over 35% in size
How it was run: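 HEK293 cells stably expressing human DRD2, pre-treated with PDE inhibitor Ro20-1724 (0.1 mM final) and compound 10 min at room temperature, then stimulated with NKH477 (200nM […]) for 30 min. cAMP read by HTRF (665/620 nm).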

[20] = biological target: 5-hydroxytryptamine receptor 2A (Homo sapiens) (UniProt P28223); assay: 5-hydroxytryptamine receptor 2A (HTR2A) small molecule agonists, cell-based qHTS assay (AID 1963587); note: nearly all actives have a fitted effect of over 30% in size
How it was run: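 CHO cells stably expressing human HTR2A, plated 18 h, loaded with calcium dye 1 h at 37 C. Agonist mode: compounds added and intracellular calcium fluorescence recorded kinetically for 2 min at 1 sec intervals.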

Measured: Potency

CCN(CC)CC(=O)Nc1c(C)cccc1C(=O)OC
not listed: [19] | [20]
inactive: all other assays above

CCCCCCCCN(C)CCCCCCCC
not listed: [12] | [16] | [17] | [20]
inactive: all other assays above

CCc1nnc(NS(=O)(=O)c2ccc(N)cc2)s1
not listed: [13] | [15] | [18]
inactive: all other assays above

CCC(=O)Nc1ccc(O)cc1
not listed: [14] | [17] | [20]
inactive: all other assays above

CCCCc1ccc2c(n1)[C@@H](c1ccc(OC)cc1C[C@H](C)C(=O)O)[C@H](C(=O)O)[C@H]2c1ccc2c(c1)OCO2
not listed: [14] | [15] | [17] | [18] | [19]
inactive: all other assays above

NC(=O)c1cn(Cc2c(F)cccc2F)nn1
not listed: [11]
inactive: all other assays above
